Compound activity from PubChem BioAssay.
Compounds with a hit are over-represented: about 6.8% of the library has one in this group of screens.
KB-3-1 cytotox: kills parental KB-3-1 adenocarcinoma cells | KB-3-1 viability, CellTiter-Glo ATP luminescence, 72 h | Potency, µM (titrated, usually from 46.1 µM), actives largely listed as cytotoxic | actives 1.4% (n = 400,000) | AID 1347075; also: % is scaled to controls: 0 for no effect and ±100 for the full control effect; nearly all actives have a fitted effect of over 60% in size
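Cytotoxicity measured as CellTiter-Glo luminescence after 72 h at 37 C. Compound titrations were pinned onto drug-naive KB-3-1 parental adenocarcinoma cells grown in DMEM with 10% FBS, and normalized data fitted to concentration-response curves.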
KB-V1 cytotox: kills drug-selected multidrug resistant KB-V1 cells. KB-V1 MDR cells viability, CellTiter-Glo, 72 h. Potency, µM (doses to about 46.1 µM), hits mostly cytotoxic. actives 3.4% (n = 400,000). AID 1347076; also: % is scaled to controls: 0 for no effect and ±100 for the full control effect; nearly all actives have a fitted effect of over 60% in size
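Drug-selected KB-V1 cells, grown in DMEM lacking phenol red with 10% FBS, receive compound titrations; after three days at 37 degrees C, surviving cell ATP is quantified by CellTiter-Glo luminescence and responses normalized and curve-fitted.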
MCF10A rereplic: induces DNA re-replication in MCF 10a normal breast cells; Potency, µM (series often up to 46.1 µM), without a hit: at the top dose activity, positive = re-replication, most hits filed as activators; AID 624296; actives 2.9% (n = 350,000); MCF 10A DNA re-replication, Hoechst nuclear intensity, 48 h; also: % of control where 0% means no effect; nearly all actives have a fitted effect of over 50% in size
SW480 rereplic: DNA re-replication induction in SW480 cells; AID 624297; Potency, µM (titrated, usually from 46.1 µM), for the others: top-dose re-replication activation, hits mostly activators; SW480 DNA re-replication, Hoechst DNA content imaging, 48 h; actives 1.8% (n = 340,000); also: % of control where 0% means no effect; nearly all actives have a fitted effect of over 55% in size
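First, 250 cells per well were seeded. Next, compound or vehicle (23 nL) was pinned in, plates sat 48 hr at 37 C. Finally Hoechst was added for 40 min before fluorescence scanning.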
TSG101-PTAP inh: blocks PTAP/TSG101 interaction to inhibit HIV-1 budding | Fluorescence polarization, FITC-PTAP peptide / Tsg101 binding | AID 493005 | Potency, µM (top dose mostly 115 µM), inactives show at the top dose activity change, negative = inhibition, most hits filed as inhibitors | 340,000 tested, under 10 active | Q99816; active = well fitted inhibition curve with a large enough effect in the main read-out, with a control signal flat, not every such curve was filed as active; inconclusive = small, poorly fitted or top-dose-only effect, or effect the other way, or a change in a side signal; inactive = no such curve, though single readings can be large or run the other way; also: % of control where 0% means no effect
Target sequence (Q99816 whole entry, looked up): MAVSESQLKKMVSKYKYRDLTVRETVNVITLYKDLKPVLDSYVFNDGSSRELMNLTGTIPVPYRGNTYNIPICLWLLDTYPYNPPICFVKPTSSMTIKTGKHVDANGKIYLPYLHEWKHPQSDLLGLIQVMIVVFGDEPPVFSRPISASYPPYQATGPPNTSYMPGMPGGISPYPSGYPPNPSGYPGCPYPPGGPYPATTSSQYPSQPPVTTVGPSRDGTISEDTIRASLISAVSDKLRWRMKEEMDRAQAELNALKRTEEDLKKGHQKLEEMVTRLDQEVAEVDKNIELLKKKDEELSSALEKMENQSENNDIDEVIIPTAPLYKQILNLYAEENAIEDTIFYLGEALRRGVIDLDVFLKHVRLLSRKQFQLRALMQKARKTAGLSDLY
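FP read-out: FITC-PTAP peptide, 50 nM final, binding Tsg101 binding domain, 10 uM final; 20 min, r.t.; 10 mM HEPES pH 7.5, 0.15 M NaCl, 0.01% Tween 20, 3 mM EDTA, 0.1 mM TCEP.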
PINK1 expr mod: changes PINK1 expression | PINK1 immunofluorescence, high-content cytometry, 24 h | Potency, µM (top dose mostly 76.6 µM), inactives show at the highest dose activation (PINK1 increase), hits mostly activators | actives 0.2% (n = 410,000) | AID 624263; active = well fitted activation curve with a large enough effect; inconclusive = small, poorly fitted or top-dose-only effect; cell line not stated here; also: % of control where 0% means no effect; nearly all actives have a fitted effect of over 65% in size
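Cells are seeded, rested 12 hours, then given compound at five concentrations or DMSO for 24 hours. After fixation, blocking and antibody staining, PINK1 amount and mitochondrial localization are scored; CCCP serves as control.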
The depositor's hits bear a star; i = inactive; ? = inconclusive; . = not tested or not shown; ! = not active in a repeat; [ ] = dose if it differs, or a comment. Unless noted, calls follow the shape of the dose curve; as a rule, active = well fitted curve in the direction sought with a large enough effect; inconclusive = small, poorly fitted or top-dose-only effect, or another doubt; inactive = no such curve, though single readings can be large; an effect the other way counts as inactive or inconclusive. Potency is read from the fitted curve at half-maximal effect.

SMILES	KB-3-1 cytotox	KB-V1 cytotox	MCF10A rereplic	SW480 rereplic	TSG101-PTAP inh	PINK1 expr mod
O=C(C[C@H]1C(=O)N(c2ccccc2)C[C@@H]1Cc1ccccc1)Nc1ccccc1	23µM*!	9.2µM*!	.	.	.	0%
COc1cccc(C(=O)NCC2Cc3cccc(-c4cccnc4)c3O2)c1 (stereo not drawn)	.	.	.	.	.	0%
CCCCNS(=O)(=O)c1cc(-c2nn(C)c(=O)c3ccccc23)ccc1C	16µM*	?	2%	?	3%	7%
COCc1c(C(=O)N2CCC(N(C)C)C2)cnn1-c1ncc2c(n1)-c1ccccc1CCC2 (stereo not drawn)	.	.	.	.	.	0%
Cc1nc(NCc2c(F)cccc2F)sc1-c1ccn(CCN2CCOCC2)n1	.	.	.	.	.	0%
CCOC(=O)C1CCN(S(=O)(=O)c2ccc(C(C)=O)cc2)CC1	i	i	-8%	-5%	-4%	11µM*
O=C(Nc1ccc(F)cc1)Nc1nnc(-c2ccncc2)s1	i	i	-9%	?	-6%	3%[38.3 µM]
O=S(=O)(NC1CC1)c1ccc(S(=O)(=O)N2CCCC3(CCCCC3)C2)cc1	i	i	15µM*	?	0%	21%[38.3 µM]
COC(=O)c1cc(=O)n(CCc2ccccc2F)c(=Nc2ccc(F)c(Cl)c2)s1	?	i	?	23%	1%	10%
O=C(NC1CCCC1)c1cn(C2CCCN(Cc3ccc4c(c3)OCCO4)C2)nn1 (stereo not drawn)	.	.	.	.	.	0%
COc1ccc(C(=O)NC2CCN(CC(=O)NCc3ccccc3F)CC2)cc1	i	i	?	-2%	-5%	0%
CCOC(=O)CS(=O)(=O)c1nc(-c2ccccc2)cc(C(F)(F)F)n1	13µM*	?	?	2.6µM*	-1%	-3%
CCc1ccc(C2c3c(-c4cc(C)ccc4O)n[nH]c3C(=O)N2CCO)cc1 (stereo not drawn)	i	i	.	.	.	-1%
COC(=O)C1=CN(Cc2ccccc2)C=C(C(=O)OC)C1c1ccc(OC)c(OC)c1	i	i	14%	9%	-4%	6%
CCn1c(=O)sc2cc(NS(=O)(=O)c3ccc(F)c(C)c3)ccc21	.	.	.	.	.	2%
COc1ccc(/C=N/NS(=O)(=O)c2ccccc2)cc1OS(=O)(=O)c1ccc(C)cc1	i	18µM*	?	?	1%	11%
CCCOc1ccc(C(=O)NNC(=S)NC(=O)c2ccco2)cc1	9.2µM*	i	4%	-5%	-2%	-1%
Fc1ccc(NC(=S)Nc2ccc(F)c(Cl)c2)cc1Cl	?	?	?	-4%	-1%	40µM*
FC(F)(F)c1nc(-c2cccnc2)ncc1-c1nnnn1-c1ccccc1	i	i	8%	10%	-2%	-3%
CCN(CC)CCOC(=O)c1ccc(N/C=C(/C#N)c2nc(-c3ccc(OC)c(OC)c3)cs2)cc1	i	i	18µM*	23µM*	13%	2%
CC(=C\c1ccco1)/C=C(\C#N)C(=O)NCCc1c[nH]c2ccccc12	i	23µM*	?	5%	-1%	?
CCOC(=O)c1ccccc1NC(=O)N1CCCN(S(=O)(=O)c2ccc3c(ccn3CC)c2)CC1	?	15µM*	.	.	.	6%
O=C(C[n+]1cccc(C(=O)Nc2ccccc2)c1)c1ccccc1	i	i	.	.	.	2%
Cc1cccc(NCc2nc3ccccc3n2C)c1	i	?	-8%	-10%	-4%	4%[38.3 µM]
CC(C)(C)C1=CC(=O)C(=O)C(C(C)(C)C)=C1	i	13µM*	?	18µM*	-7%	-2%
CCOc1ccc(N2C(=O)CC(Sc3nc(C)cc(C)n3)C2=O)cc1 (stereo not drawn)	i	i	-1%	-6%	-6%	.
Cn1c(=O)cnc2cnc(Oc3ccccc3)nc21	.	.	.	.	.	0%
